GDH-TPI counter-1: GDH-TPI coupled enzyme inhibition counter-screen; inhibition, % at 4.8 µM; GDH-TPI coupled enzyme counterscreen, NADH absorbance; 1.2% of 360,000 active
RecA intein inh: inhibitors of M. tuberculosis RecA intein splicing. P9WHJ3. cell-free RecA intein splicing, fluorescence. inhibition, % (no concentration beside the values). 0.75% of 290,000 active; in the data active = inhibition above about 30%
Target sequence (P9WHJ3 whole entry, looked up): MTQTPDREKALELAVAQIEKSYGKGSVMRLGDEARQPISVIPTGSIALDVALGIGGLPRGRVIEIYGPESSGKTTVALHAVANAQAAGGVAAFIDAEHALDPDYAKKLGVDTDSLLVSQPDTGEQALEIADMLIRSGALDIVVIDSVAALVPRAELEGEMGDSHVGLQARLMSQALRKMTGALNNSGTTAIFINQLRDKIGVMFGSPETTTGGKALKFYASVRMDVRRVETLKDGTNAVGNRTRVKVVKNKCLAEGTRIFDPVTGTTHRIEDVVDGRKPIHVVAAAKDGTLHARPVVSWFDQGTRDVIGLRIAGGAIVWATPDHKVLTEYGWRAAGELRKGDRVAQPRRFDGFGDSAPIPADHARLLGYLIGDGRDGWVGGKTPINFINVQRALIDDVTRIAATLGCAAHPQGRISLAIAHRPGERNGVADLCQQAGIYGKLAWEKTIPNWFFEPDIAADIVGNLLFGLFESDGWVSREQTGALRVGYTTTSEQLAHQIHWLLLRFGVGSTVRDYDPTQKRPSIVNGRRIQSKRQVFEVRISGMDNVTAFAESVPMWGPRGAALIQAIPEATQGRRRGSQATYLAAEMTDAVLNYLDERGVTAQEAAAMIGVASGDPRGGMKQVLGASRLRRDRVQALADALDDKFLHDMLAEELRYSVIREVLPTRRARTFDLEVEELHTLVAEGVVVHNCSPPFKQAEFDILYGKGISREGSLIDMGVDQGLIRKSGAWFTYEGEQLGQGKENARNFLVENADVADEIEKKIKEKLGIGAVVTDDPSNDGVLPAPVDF
Mtb FBA inh: Mtb fructose-bisphosphate aldolase inhibition; P9WQA3; purified M. tuberculosis FBA, fluorescence read-out; 2.3% of 360,000 active; inhibition, % at 1 µM; AID 588726; in the data active = inhibition above about 27%
CCHF vOTU inh-1: CCHFV vOTU protease inhibition | AID 651958 | 0.55% of 370,000 active | inhibition, % at 11.5 µM | Pep-AMC fluorescence
GFP chromophore: counter-screen GFP chromophore formation inhibition; shares compounds with RecA intein inh; cell-free GFP chromophore formation, fluorescence; EC50, µM; 83% of 2,100 active; AID 434968; call rule not given here
Mtb FBA confirm: Mtb FBA inhibition, confirmed; shares compounds with Mtb FBA inh; purified M. tuberculosis FBA, fluorescence read-out; inhibition, % at 1 µM; 78% of 5,600 active; AID 651616; in the data active = inhibition above about 27%
GDH-TPI counter-2: counter-screen for M. tuberculosis FBA inhibitors: GDH-TPI coupled enzyme inhibition. shares compounds with Mtb FBA inh. GDH-TPI coupled enzyme counterscreen, fluorescence. inhibition, % at 1 µM. 81% of 5,600 active. AID 652141; in the data active = inhibition above about 10%
CCHF vOTU inh-2: confirmation of CCHF virus vOTU protease inhibitors; Recombinant CCHFV vOTU, Pep-AMC fluorescence; shares compounds with CCHF vOTU inh-1; inhibition, % at 11.5 µM; 17% of 1,900 active; AID 686976
Each line names hits and unclear results; the compound was inactive in the other large screens (follow-up assays come after a bar, where shown). Only some compounds are listed: those with a hit (about 4.2% of all), similar ones and a draw of the others. Cut-off read from the data, not from the text of the source, unless noted: active = inhibition above about 30%; inactive = the rest.

CCC(C)CN1C(=O)CSCC1(C)C(=O)NC(C)C (centres undefined)	none (no result: GDH-TPI counter-1, RecA intein inh, Mtb FBA inh)
COc1ccc(CNC(=O)c2c(C)oc3c2C(=O)c2ccccc2C3=O)cc1	RecA intein inh 58, CCHF vOTU inh-1 54 | GFP chromophore 23 | CCHF vOTU inh-2 48
CC(C)c1ccc(NC(=O)C2(C)Cc3c(-c4cccc(C(N)=O)c4)ccnc3O2)cc1 (centres undefined)	none (no result: RecA intein inh)
O=C(c1cn(-c2ccccc2)nc1-c1cccnc1)N1CCN(S(=O)(=O)c2cccc(F)c2)CC1	none (no result: RecA intein inh)
Cc1cc(=O)[nH]c(SCC(=O)N2CCCC2)n1	none (no result: RecA intein inh)
CCC(CNc1cc(OC)cc2cccnc12)NC1CCCCC1 (centres undefined)	RecA intein inh 67, CCHF vOTU inh-1 110 | GFP chromophore 25 | CCHF vOTU inh-2 102
COc1ccc2ccc3c(c2c1)N=C[C@]1(O3)N(C)c2ccccc2C1(C)C	RecA intein inh 89, CCHF vOTU inh-1 46 | GFP chromophore 12 | CCHF vOTU inh-2 inactive
C=CCN(C(=O)[C@@H](CCCC)[C@@H](O)c1ccc(C(C)=O)cc1)c1ccccc1	none (no result: GDH-TPI counter-1, RecA intein inh, Mtb FBA inh)
Cc1c(N=C2C=CC(=O)c3ccccc32)c(=O)n(-c2ccccc2)n1C	RecA intein inh 72, CCHF vOTU inh-1 90 | GFP chromophore 1.8 | CCHF vOTU inh-2 inactive
CC(C)(C)NC(=O)C(c1ccccc1)N(C(=O)CNC(=O)c1cccs1)c1cccnc1 (centres undefined)	none
O=C1C=C(Nc2ccccc2)c2ccccc2C1=O	RecA intein inh 70, CCHF vOTU inh-1 55 | GFP chromophore 0.85 | CCHF vOTU inh-2 73
C[C@@H]1CN([C@@H](C)CO)S(=O)(=O)c2ccc(Br)cc2O[C@@H]1CN(C)S(=O)(=O)c1ccc(F)cc1	none (no result: GDH-TPI counter-1, RecA intein inh, Mtb FBA inh)
O=C(CSc1ccccc1)Nc1nnc(C2CC2)s1	none
O=c1[nH]c(Nc2ccccc2Cl)cc2ccccc12	RecA intein inh 86, CCHF vOTU inh-1 94 | GFP chromophore 16 | CCHF vOTU inh-2 inactive
O=C(O)c1ccc(NC2=C(n3nnc4ccccc43)C(=O)c3ccccc3C2=O)cc1	RecA intein inh 88, CCHF vOTU inh-1 87 | GFP chromophore 5.6 | CCHF vOTU inh-2 89
COc1cc(NCCCC(C)N)c2ncccc2c1 (centres undefined)	RecA intein inh 88, CCHF vOTU inh-1 65 | GFP chromophore 10 | CCHF vOTU inh-2 108
CC1=C(C(=O)N(C(C)C)C(C)C)CC(CC(=O)NCCN2CCOCC2)C(=O)N1Cc1ccc(F)cc1 (centres undefined)	none (no result: GDH-TPI counter-1, RecA intein inh)
COc1ccc(C(C[N+](=O)[O-])c2c(C)[nH]n(-c3ccccc3)c2=O)cc1 (centres undefined)	RecA intein inh 95, CCHF vOTU inh-1 100 | GFP chromophore 5.3 | CCHF vOTU inh-2 31
COc1ccc(/C=N/Nc2ccccn2)c(OC)c1OC	none
Cc1cccn2c(=O)c3cc(S(=O)(=O)c4ccccc4)c(=N)n(Cc4ccco4)c3nc12	none
O=C(Nc1c(-c2ccccc2)nc2ccccn12)c1ccco1	none
NC(=O)C1CCN(C2=C(Cl)C(=O)c3ccccc3C2=O)CC1	RecA intein inh 43, CCHF vOTU inh-1 58 | GFP chromophore 0.54 | CCHF vOTU inh-2 83
CCCCn1c(NS(=O)(=O)c2ccc(C)cc2)c(S(=O)(=O)c2ccccc2)c2nc3ccccc3nc21	RecA intein inh 83, CCHF vOTU inh-1 90 | GFP chromophore inactive | CCHF vOTU inh-2 inactive
CC(=O)Nc1ccc(S(=O)(=O)NCc2nc(-c3ccccc3Cl)no2)cc1	none
O=C(N/N=C/C=C\c1ccccc1)c1cnccn1	none
COc1cc(C(=O)c2nccc3cc(OC)c(OC)cc23)c([N+](=O)[O-])cc1OC	GDH-TPI counter-1 38, RecA intein inh 95, CCHF vOTU inh-1 103 | GFP chromophore 0.39 | CCHF vOTU inh-2 72
CCCCNC1=CC(=O)C(=O)c2ccccc21	RecA intein inh 97, CCHF vOTU inh-1 35 | GFP chromophore 0.98 | CCHF vOTU inh-2 68
O=C(N/N=C1\C/C(=N\NC(=O)c2ccncc2)c2ccccc21)c1ccncc1	RecA intein inh 95, CCHF vOTU inh-1 93 | GFP chromophore 1.2 | CCHF vOTU inh-2 83
Cc1cc(=O)n(C2CCS(=O)(=O)C2)[nH]1 (centres undefined)	RecA intein inh 93, CCHF vOTU inh-1 57 | GFP chromophore 3.8 | CCHF vOTU inh-2 inactive
Cc1[nH]n(-c2ccccc2)c(=O)c1C(c1ccc(O)c([N+](=O)[O-])c1)c1c(C)[nH]n(-c2ccccc2)c1=O	RecA intein inh 86, CCHF vOTU inh-1 70 | GFP chromophore 2.3 | CCHF vOTU inh-2 inactive
Cc1ccc(S(=O)(=O)NCC2CCC(C(=O)NCCCN3CCOCC3)CC2)cc1 (centres undefined)	none | GFP chromophore inactive
Cc1cc(C(=O)c2ccccc2)c(NC(=O)CCl)s1	RecA intein inh 58, CCHF vOTU inh-1 32 | GFP chromophore 17 | CCHF vOTU inh-2 inactive
CCOC(=O)C(=O)Cc1nc2ccccc2s1	none
Cn1nc(-c2ccccn2)nc2c(=O)n(C)c(=O)nc1-2	RecA intein inh 95, CCHF vOTU inh-1 102 | GFP chromophore 0.41 | CCHF vOTU inh-2 104
COC(=O)[C@]12C[C@H](CC(=O)N3CCN(C(=O)c4ccco4)CC3)C(=O)N(Cc3ccco3)C1=C[C@H](C1CCCC1)O[C@@H]2C	none (no result: GDH-TPI counter-1, RecA intein inh, Mtb FBA inh)
O=S(=O)(c1ccccc1)N1CC2CC(Br)C(Br)CC21 (centres undefined)	none (no result: RecA intein inh)
O=C(CN1C(=O)c2ccccc2C1=O)Nc1cccc2cccnc12	none
O=C1Cc2ccccc2C(=O)N1Cc1ccccc1	RecA intein inh 90, CCHF vOTU inh-1 93 | GFP chromophore 1.9 | CCHF vOTU inh-2 91
CC1=NN(c2ccc(F)cc2)C(=O)C1C(c1cccc(O)c1)c1c(C)[nH]n(-c2ccc(F)cc2)c1=O (centres undefined)	RecA intein inh 97, CCHF vOTU inh-1 66 | GFP chromophore 1.8 | CCHF vOTU inh-2 inactive
O=C1C=C(Nc2ccccc2C(=O)O)c2ccccc2C1=O	RecA intein inh 97, Mtb FBA inh 38, CCHF vOTU inh-1 72 | GFP chromophore 2.5 | Mtb FBA confirm active | GDH-TPI counter-2 157 | CCHF vOTU inh-2 95
COCCN(C(=O)COC(=O)Cc1coc2cc3c(cc12)CCC3)c1c(N)n(Cc2ccccc2)c(=O)[nH]c1=O	none
O=C1C=C(Nc2cccc3cccnc23)c2ccccc2C1=O	RecA intein inh 90, CCHF vOTU inh-1 38 | GFP chromophore 3.6 | CCHF vOTU inh-2 inactive
N#Cc1ccc(Oc2nc(C#N)cc(-c3ccccc3)n2)cc1	none
CC(=O)Nc1ccc(S(=O)(=O)/N=C2\C(=O)c3ccccc3C([O-])=C2n2cc[n+](-c3ccccn3)c2)cc1	RecA intein inh 85, CCHF vOTU inh-1 68 | GFP chromophore 6.1 | CCHF vOTU inh-2 58
CN(C)[C@@H]1CCN(c2cccc3c2S(=O)(=O)N2CC[C@H](C2)O3)C1	none (no result: GDH-TPI counter-1, RecA intein inh, Mtb FBA inh)
CCOC(=O)c1cccc(NC(=O)CCc2nnc3ccc(N4CCN(C)CC4)nn23)c1	none

Compound activity (PubChem BioAssay)
